Results from PubChem BioAssay AID1159580 (chemical genetic matrix, 2015).
“And” between values parts separate entries of the source, which are not always exact repeats. Identical values can stand only once. Out of some 5,500 compounds screened, about 2,000 (36%) were called active. About 18% were inconclusive and are not listed. Cut-off read from the data, not from the text of the source: active = normalized growth mostly below about 0.91 (no sharp cut-off); inconclusive = no clear call, values can overlap the other calls; inactive = mostly above about 0.92. The list shows a part of the results.

Assay: chemical genetic growth profiling, strain panel (AID 1159580);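 note: tested at 20 µM; growth read once vehicle control cultures reached saturation at 30 °C; 1 = growth at the plate median or of vehicle wells; lower values mean less growth of the strain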
Conditions: growth OD

Measured: normalized growth

O=c1oc2ccccc2cc1[N+](=O)[O-]
active: S. cerevisiae deletion strains, locus YAL013W, strain DEP1, hits give low values 0.0574 | S. cerevisiae deletion strains, locus YBR229C, strain ROT2, hits give low values 0.0595 | S. cerevisiae deletion strains, locus YCL061C, strain MRC1, hits give low values 0.0567 | S. cerevisiae deletion strains, locus YDL101C, strain DUN1, hits give low values 0.0763 | S. cerevisiae deletion strains, locus YDL134C, strain PPH21, hits give low values 0.049 | S. cerevisiae deletion strains, locus YDR150W, strain NUM1, hits give low values 0.0585 | S. cerevisiae deletion strains, locus YEL061C, strain CIN8, hits give low values 0.0579 | S. cerevisiae deletion strains, locus YGR052W, strain FMP48, hits give low values 0.114 | S. cerevisiae deletion strains, locus YGR078C, strain PAC10, hits give low values 0.0524 | S. cerevisiae deletion strains, locus YGR229C, strain SMI1, hits give low values 0.0596 | S. cerevisiae deletion strains, locus YHR030C, strain SLT2, hits give low values 0.0818 and 0.0892 | S. cerevisiae deletion strains, locus YHR079C, strain IRE1, hits give low values 0.106 | S. cerevisiae deletion strains, locus YHR082C, strain KSP1, hits give low values 0.105 | S. cerevisiae deletion strains, locus YHR087W, strain rtc3, hits give low values 0.0624 | S. cerevisiae deletion strains, locus YJL095W, strain BCK1, hits give low values 0.104 | S. cerevisiae deletion strains, locus YJR043C, strain POL32, hits give low values 0.0547 | S. cerevisiae deletion strains, locus YJR066W, strain TOR1, hits give low values 0.102 | S. cerevisiae deletion strains, locus YJR075W, strain HOC1, hits give low values 0.0787 | S. cerevisiae deletion strains, locus YKL171W, strain NNK1, hits give low values 0.106 | S. cerevisiae deletion strains, locus YKL190W, strain CNB1, hits give low values 0.0491 | S. cerevisiae deletion strains, locus YKL203C, strain TOR2, hits give low values 0.0901 | S. cerevisiae deletion strains, locus YLR039C, strain RIC1, hits give low values 0.0723 | S. cerevisiae deletion strains, locus YLR058C, strain SHM2 (second series), hits give low values 0.0528 | S. cerevisiae deletion strains, locus YLR085C, strain ARP6, hits give low values 0.071 | S. cerevisiae deletion strains, locus YLR113W, strain HOG1, hits give low values 0.137 | S. cerevisiae deletion strains, locus YLR262C, strain YPT6, hits give low values 0.0758 | S. cerevisiae deletion strains, locus YML094W, strain GIM5, hits give low values 0.0733 | S. cerevisiae deletion strains, locus YMR219W, strain ESC1, hits give low values 0.0518 | S. cerevisiae deletion strains, locus YMR263W, strain SAP30, hits give low values 0.0584 | S. cerevisiae deletion strains, locus YNL153C, strain GIM3, hits give low values 0.057 | S. cerevisiae deletion strains, locus YNL183C, strain NPR1, hits give low values 0.119 | S. cerevisiae deletion strains, locus YNL207W, strain RIO2, hits give low values 0.0939 | S. cerevisiae deletion strains, locus YNL298W, strain CLA4 (second series), hits give low values 0.0711 | S. cerevisiae deletion strains, locus YNL322C, strain KRE1, hits give low values 0.0611 | S. cerevisiae deletion strains, locus YNR030W, strain Alg12, hits give low values 0.0702 | S. cerevisiae deletion strains, locus YOL006C, strain TOP1, hits give low values 0.0751 | S. cerevisiae deletion strains, locus YOR119C, strain RIO1, hits give low values 0.0989 | S. cerevisiae deletion strains, locus YOR231W, strain MKK1, hits give low values 0.106 | S. cerevisiae deletion strains, locus YPL055C, strain LGE1, hits give low values 0.0749 | S. cerevisiae deletion strains, locus YPL241C, strain CIN2, hits give low values 0.0745 | S. cerevisiae deletion strains, locus YPL256C, strain CLN2, hits give low values 0.0976 | S. cerevisiae deletion strains, locus YPR135W, strain CTF4, hits give low values 0.155 | S. cerevisiae strains, strain wild type, hits give low values 0.0506
